PubChem BioAssay (NCATS)
Inconclusive results are not listed. Unmarked numbers belong to inactive results. Unless noted, the call rests on the fitted dose curve; in most records, active means well fitted activation curve with a large enough effect in the main read-out, with a control signal flat (not every such curve was filed as active); inconclusive means small, poorly fitted or top-dose-only effect, or effect the other way, or a change in a side signal; inactive means flat fitted curve, though single readings scatter.

These compounds were tested against Mitogen-activated protein kinase 10 (Mus musculus) (UniProt Q61831) (assay: JNK3 AlphaScreen Assay (AID 530; active means well fitted curve in either direction with a large enough effect, not every such curve was filed as active;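 further: kinase came from lysate of stimulated human HepG2 cells; signal reports phosphorylation of biotinylated GST-cJun 1-79 at Ser73 with 10 µM ATP; on the % scale 0 is the no-effect control and ±100 the full control effect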)). Settings: JNK3 lysate, c-Jun phosphorylation; series mostly up to 11.4 µM; activity change, negative = inhibition: at the top concentration.
How it was run: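 Inhibitors reduce antibody binding to phosphorylated biotin-cJun, lowering AlphaScreen luminescence. Lysates from HepG2 cells pre-activated by IL-1beta plus TNF-alpha supplied JNK3; compounds were titrated.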

Point of comparison: `CCN(CC)COC(=S)S`, “activity change, negative = inhibition” value 3.68%. Against it:
- N[C@@H](CSC1(c2ccc(Cl)cc2)c2ccccc2-c2ccccc21)C(=O)O — lower, 0.196%
- OC[C@@H]1CCC[C@H](n2cnc3c(=S)nc[nH]c32)O1 — higher, 4.45%
- CC(=O)CSCc1ccccn1 — lower, -2.81%
- CC(C)CN(CC#N)CC(C)C — higher, 4.52%
- CC1(C)S[C@@H]2[C@H](C(=O)O)N=C(Cc3ccccc3)N2[C@H]1C(=O)O — lower, 1.52%
- O=[N+]([O-])c1ccc(CS(=O)Cc2ccccc2)cc1 (stereo not given) — lower, 3.41%
- O=C(O)c1ccncc1.O=C(O)c1ccncc1.[Cl][Pt]([Cl])([Cl])[Cl] — lower, -0.0168%
- CC(CCc1nc2ccccc2s1)(c1ccc(O)cc1)c1ccc(O)cc1 — lower, -2%
- c1ccc(CN2COc3c(ccc4c5c(ccc34)CN(Cc3ccccc3)CO5)C2)cc1 — lower, -0.511%
- O=C(O)CN1C(=O)O[C@@H](c2ccccc2)C1=O — lower, 3.15%
- O=S(=O)(c1ccccc1)N1CCN(S(=O)(=O)c2ccccc2)c2ccccc21 — higher, 8.05%
- Cc1nn(-c2ccc(S(=O)(=O)O)cc2)c(O)c1N=Nc1ccc(-c2ccc(N=Nc3ccc4c(S(=O)(=O)O)cc(S(=O)(=O)O)c(N)c4c3O)c(O)c2)cc1O.[Cu].[Cu] — lower, -14.9%
- CN1CCC[C@@H]1c1cccnc1.O=C(O)c1ccccc1O.O=C([OH2+])c1ccccc1O.O=C([OH2+])c1ccccc1O.O=C([OH2+])c1ccccc1O.[Cu] — lower, 0.177%
- O=C1OC2(c3ccc(O)cc3Oc3cc(O)ccc32)c2c1c(-c1ccccc1)c(-c1ccccc1)c(-c1ccccc1)c2-c1ccccc1 — higher, 8.19%
- CC(C)(CN)SCc1ccccc1 — lower, 0.211%
- CC(C)c1ccc2c(c1)CC[C@H]1[C@@](C)(CN)CCC[C@@]21C — lower, 0.422%
- CN1CCC[C@@H]1c1cccnc1.O=C(O)c1ccccc1O.O=C([OH2+])c1ccccc1O.O=C([OH2+])c1ccccc1O.O=C([OH2+])c1ccccc1O.[Mn] — lower, 2.61%
- Cn1c(N)nc2c(nc(OCc3ccccc3)n2[C@@H]2O[C@H](CO)[C@@H](O)[C@@H]2O)c1=O — higher, 6.05%
- O=C(O)c1oc(C(=O)O)c(C(=O)O)c1C(=O)O — lower, 2.89%
- OC(Cc1ccccc1)(Cc1ccccc1)c1ccccc1 — higher, 13.1%
- O=C(O)CN(CCN(CC(=O)O)CC(=O)O)CC(=O)O.[Mn] — lower, 1.91%
- Cc1cc(C)nc(NC(=O)COc2ccc(Cl)cc2)c1 — lower, -2.03%
- CCc1ccc(CCC(=O)O)nc1 — lower, -1.98%
- CN1CCC[C@@H]1c1cccnc1.O=C(O)c1ccccc1O.O=C([OH2+])c1ccccc1O.O=C([OH2+])c1ccccc1O.[Mn] — higher, 3.92%
- O=C(O)CN(CCN(CC(=O)O)CC(=O)O)CC(=O)O.[Cu] — lower, -1.25%
- CCC(=O)[C@@H](c1ccccc1)c1ccccn1 — lower, 0.598%
- Cc1cc(OCC(=O)O)c(Cl)cc1Cl — lower, 3.16%
- NC(=O)NCCS[C@H]1CCCC[C@@H]1O — lower, -3.31%
- CN(C)CN1CSC(=S)N(CN(C)C)C1 — higher, 3.75%
- CCOC(=O)Cn1c(C(F)(F)F)nc2nc(Cl)c(Cl)nc21 — lower, 1.06%
- Cc1cc(Cl)ccc1OCC(=O)Oc1c(Cl)c(Cl)c(Cl)c(Cl)c1Cl — lower, 2.78%
- OCCSCc1cc(Cl)cc(Cl)c1O — higher, 3.98%

Point of comparison: `COc1ccc(Oc2ncc3nc(-c4ccccc4)c(=O)n(CCC#N)c3n2)cc1`, “activity change, negative = inhibition” value -1.95% [at 57.1 µM]. Against it:
- Cc1noc(C)c1C(=O)N1CCC2(CC1)CN(c1cccc(-c3ccccc3)c1)C2 — higher, 5.07% [at 57.1 µM]
- COCCn1c(=O)c(-c2cc(F)cc(F)c2)nc2cnc(Oc3ccc(OC)cc3)nc21 — lower, -15.1% [at 57.1 µM]
- COc1ccc(C(=O)N2CCC3(CC2)CCN(c2ccccn2)CC3)cc1 — lower, -3.61% [at 57.1 µM]

These compounds were tested against 3',5'-cyclic-AMP phosphodiesterase 4B (Homo sapiens) (UniProt Q07343) (assay: qHTS Assay for Inhibitors of PDE-IV (AID 607; further: % of control where 0% means no effect)). Settings: HEK293 ACTOne CNG channel cells, membrane potential fluorescence; series mostly up to 22.9 µM; activation (PDE inhibition): at the top concentration.
How it was run: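 Cell-based read-out of cAMP via a modified cyclic nucleotide-gated channel and membrane potential dye (535/590 nm) in HEK293 cells expressing PDE4 endogenously. Compounds tested up to 22.9 uM final; 100 uM RO 20-1724 reference.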

3',5'-cyclic-AMP phosphodiesterase 4B (Homo sapiens), sequence (Q07343 whole entry, looked up): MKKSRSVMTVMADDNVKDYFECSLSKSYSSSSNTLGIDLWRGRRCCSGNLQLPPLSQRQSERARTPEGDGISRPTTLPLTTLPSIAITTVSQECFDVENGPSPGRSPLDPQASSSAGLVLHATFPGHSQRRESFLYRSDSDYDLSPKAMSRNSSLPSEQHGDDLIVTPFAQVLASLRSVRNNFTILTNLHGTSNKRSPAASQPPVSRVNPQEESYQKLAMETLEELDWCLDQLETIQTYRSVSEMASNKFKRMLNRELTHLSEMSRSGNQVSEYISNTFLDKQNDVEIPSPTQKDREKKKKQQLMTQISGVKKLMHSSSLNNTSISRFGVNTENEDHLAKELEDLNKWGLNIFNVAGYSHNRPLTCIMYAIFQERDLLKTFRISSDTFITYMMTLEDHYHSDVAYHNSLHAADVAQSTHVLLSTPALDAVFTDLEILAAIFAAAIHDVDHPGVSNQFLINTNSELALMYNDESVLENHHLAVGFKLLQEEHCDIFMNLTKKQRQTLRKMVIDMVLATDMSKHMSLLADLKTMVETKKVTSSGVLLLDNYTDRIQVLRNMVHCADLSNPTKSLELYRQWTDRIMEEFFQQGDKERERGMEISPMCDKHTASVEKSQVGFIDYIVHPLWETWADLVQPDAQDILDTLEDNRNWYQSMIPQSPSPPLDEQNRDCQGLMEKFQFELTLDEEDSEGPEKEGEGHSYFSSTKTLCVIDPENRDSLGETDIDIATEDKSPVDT

Point of comparison: `CN1CCC[C@@H]1c1cccnc1.O=C(O)c1ccccc1O.O=C([OH2+])c1ccccc1O.O=C([OH2+])c1ccccc1O.O=C([OH2+])c1ccccc1O.[Cu]`, “activation (PDE inhibition)” value 4.62%. Against it:
- N[C@@H](CSC1(c2ccc(Cl)cc2)c2ccccc2-c2ccccc21)C(=O)O — higher, 7.9%
- OC[C@@H]1CCC[C@H](n2cnc3c(=S)nc[nH]c32)O1 — lower, -4.18%
- Cc1noc(C)c1C(=O)N1CCC2(CC1)CN(c1cccc(-c3ccccc3)c1)C2 — lower, 4.45%
- CC(=O)CSCc1ccccn1 — higher, 13.6%
- CC(C)CN(CC#N)CC(C)C — lower, -1.59%
- CC1(C)S[C@@H]2[C@H](C(=O)O)N=C(Cc3ccccc3)N2[C@H]1C(=O)O — higher, 7.25%
- O=C(O)c1cccc(N=Nc2c(S(=O)(=O)O)ccc3c2C(=O)c2ccccc2C3=O)c1O — lower, -3.3%
- O=[N+]([O-])c1ccc(CS(=O)Cc2ccccc2)cc1 (stereo not given) — lower, -5.59%
- O=C(O)c1ccncc1.O=C(O)c1ccncc1.[Cl][Pt]([Cl])([Cl])[Cl] — lower, -2.86%
- CC(CCc1nc2ccccc2s1)(c1ccc(O)cc1)c1ccc(O)cc1 — lower, -7.99%
- c1ccc(CN2COc3c(ccc4c5c(ccc34)CN(Cc3ccccc3)CO5)C2)cc1 — higher, 9.1%
- O=C(O)CN1C(=O)O[C@@H](c2ccccc2)C1=O — lower, 1.92%
- O=S(=O)(c1ccccc1)N1CCN(S(=O)(=O)c2ccccc2)c2ccccc21 — higher, 6.34%
- Cc1nn(-c2ccc(S(=O)(=O)O)cc2)c(O)c1N=Nc1ccc(-c2ccc(N=Nc3ccc4c(S(=O)(=O)O)cc(S(=O)(=O)O)c(N)c4c3O)c(O)c2)cc1O.[Cu].[Cu] — lower, 0.85%
- O=C1OC2(c3ccc(O)cc3Oc3cc(O)ccc32)c2c1c(-c1ccccc1)c(-c1ccccc1)c(-c1ccccc1)c2-c1ccccc1 — lower, -5.38%
- CC(C)(CN)SCc1ccccc1 — lower, 1.95%
- COCCn1c(=O)c(-c2cc(F)cc(F)c2)nc2cnc(Oc3ccc(OC)cc3)nc21 — lower, 2.51%
- COc1ccc(Oc2ncc3nc(-c4ccccc4)c(=O)n(CCC#N)c3n2)cc1 — lower, 2.22%
- CC(C)c1ccc2c(c1)CC[C@H]1[C@@](C)(CN)CCC[C@@]21C — lower, -7.53%
- CN1CCC[C@@H]1c1cccnc1.O=C(O)c1ccccc1O.O=C([OH2+])c1ccccc1O.O=C([OH2+])c1ccccc1O.O=C([OH2+])c1ccccc1O.[Mn] — higher, 7.85%
- Cn1c(N)nc2c(nc(OCc3ccccc3)n2[C@@H]2O[C@H](CO)[C@@H](O)[C@@H]2O)c1=O — lower, -2.15%
- O=C(O)c1oc(C(=O)O)c(C(=O)O)c1C(=O)O — higher, 4.8%
- OC(Cc1ccccc1)(Cc1ccccc1)c1ccccc1 — higher, 21.9%
- O=C(O)CN(CCN(CC(=O)O)CC(=O)O)CC(=O)O.[Mn] — lower, -1.49%
- Cc1cc(C)nc(NC(=O)COc2ccc(Cl)cc2)c1 — higher, 5.67%
- CCN(CC)COC(=S)S — lower, 3.47%
- CCc1ccc(CCC(=O)O)nc1 — higher, 5.03%
- CN1CCC[C@@H]1c1cccnc1.O=C(O)c1ccccc1O.O=C([OH2+])c1ccccc1O.O=C([OH2+])c1ccccc1O.[Mn] — lower, -0.199%
- COc1ccc(C(=O)N2CCC3(CC2)CCN(c2ccccn2)CC3)cc1 — lower, -1.9%
- O=C(O)CN(CCN(CC(=O)O)CC(=O)O)CC(=O)O.[Cu] — lower, -9.63%
- CCC(=O)[C@@H](c1ccccc1)c1ccccn1 — higher, 5.93%
- Cc1cc(OCC(=O)O)c(Cl)cc1Cl — higher, 14%
- NC(=O)NCCS[C@H]1CCCC[C@@H]1O — lower, -4.45%
- CN(C)CN1CSC(=S)N(CN(C)C)C1 — lower, 2.47%
- CCOC(=O)Cn1c(C(F)(F)F)nc2nc(Cl)c(Cl)nc21 — lower, -3.68%
- Cc1cc(Cl)ccc1OCC(=O)Oc1c(Cl)c(Cl)c(Cl)c(Cl)c1Cl — higher, 13.7%
- OCCSCc1cc(Cl)cc(Cl)c1O — lower, -1.65%
